About 83,000 compounds went through this panel and 20% of them were active in at least one assay; those are over-represented in the sample as a whole.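 In brief: 96-well plates, 48 h treatment, single concentration, percent growth endpoint.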 Unmarked numbers belong to inactive results. Active and inactive are the calls of the source. How the source made its calls: active means growth percent below 10; inactive means the rest.

For the first test, the system named is SW-620 colon. Put plainly: NCI-60 one-dose screen, 48 h (100 = growth as untreated, 0 = no growth, -100 = all killed). To be noted: 10 µM unless noted.
As for `CCC1C(=O)COC1=O` (stereo not given), the growth was 98%. The same measure, in the same setting: for `C=C(C)[C@@H]1CC[C@]2(C)[C@H](CC=C3[C@@H]4CC(C)(C)CC[C@]4(C(=O)OC)CC[C@]32C)[C@@]1(C)CC/C(N)=N/O` the value was 67.6%; for `O=C(/C=C/c1cccc2ccccc12)Nc1ncc(Cc2ccccc2)s1`, 13.7%; for `N#Cc1c(-c2ccc(O)cc2)c2c(N)nn(-c3ccccc3)c2[nH]c1=O`, 102%. The same measure, in the same setting: for `COc1ccc(-c2c(-c3nc4ccc(N5CCOCC5)cc4[nH]3)[nH]c(C)c2C(C)=O)cc1` the value was 63.4%. The same measure, in the same setting: for `c1ccc(-c2nc(Nc3ccc(-c4nc5ccccc5[nH]4)cc3)nc(N3CCOCC3)n2)cc1` the value was -82.9% (active); for `Cc1cc2nc3c4cc(Cl)ccc4n(CCN(C)C)c3nc2cc1C`, -21.9% (active); for `Cc1cc(N2CCOCC2)nc(N(CCCNc2ccnc3cc(Cl)ccc23)Cc2ccco2)n1`, 21.4%.

For `Cc1cc(N(CCNc2ccnc3cc(Cl)ccc23)Cc2ccco2)nc(Cl)n1`, the growth was -35.6% (active).

Consider `COc1ccc(/C=C/C(=O)NCCO)cc1`, for which the growth was 99.3%. On the same count and under the same terms, under `O=C1NC(c2ccc(Cl)c(Cl)c2)=C/C1=C\c1ccccc1` stands 56.8%.

In the case of `N#C/C(=C\c1ccc(-c2ccccc2)o1)c1nc(-c2ccco2)cs1`, the growth is 99.2%.

With `C=C1C(=O)O[C@H]2[C@H]1CC/C(COC(=O)NCc1c[nH]c3ccccc13)=C\CC[C@@]1(C)O[C@@H]21`, the growth was 2.62% (active).

As to `Cn1cc(-c2csc(-c3cn(CCN)c4ccccc34)n2)c2cccnc21`, the growth is 44.2%.

On to `C=C(C)[C@@H]1CC[C@]2(C)[C@H](CC[C@@H]3[C@H]4[C@H]5OC[C@@]4(CCC5(C)C)CC[C@]32C)[C@@]1(C)CCCN`, for which the growth was -45.1% (active). With `CC[C@]12C=CCN3CC[C@@]4(c5cc([C@H]6CCC(=O)N6)c(OC)cc5N(C)[C@H]4[C@@](O)(C(=O)OC)[C@@H]1OC(C)=O)[C@@H]32`, the growth was 108% [2.5 µM].

Take `COc1cc2c(cc1-c1c(C)noc1C)ncc1nc(C3CCCCC3)n([C@@H](C)COC(F)F)c12`: the growth was 59.2%. As for `COc1ccc(/C=C(\C#N)c2cc3ccccc3n2S(C)(=O)=O)cc1`, the growth is 70.1%.

Turning to `CCc1cccc(CC)c1NC(=O)c1sc2nc3c(cc2c1N)CCCC3`, the growth is 70.8%.

Regarding `O=C1CCC/C=C\C[C@H]2C=C(Cl)C(=O)/C2=C/C[C@H](CCCCC(F)(F)F)OC(=O)CCC/C=C\C[C@H]2C=C(Cl)C(=O)/C2=C/C[C@H](CCCCC(F)(F)F)O1`, the growth is -30.8% [7.5 µM] (active). Same read-out and setting: under `COc1cc(-c2cc3ncccc3c3nc(N)c4cccnc4c23)cc(OC)c1OC` stands 23.9%; under `COC(=O)[C@]12CC[C@@H](C)[C@H](C)[C@@H]1C1=CC[C@@H]3[C@@]4(C)C[C@@H](OC(C)=O)[C@H](O)[C@@](C)(CO)[C@@H]4[C@H](O)C[C@@]3(C)[C@]1(C)CC2`, -67.8% (active).

As to `Cc1ccc(N(CC(=O)Nc2ccc(S(=O)(=O)NC3CCN(C)CC3)cc2)S(=O)(=O)c2ccc(Cl)cc2)cc1`, the growth was 10.1%. Same read-out and setting: for `N#CC1=C(N)Oc2ccc3ccccc3c2C1c1ccccc1` (stereo not given) the value was 28%; for `COc1ccc(C(=O)/C=C/c2cc(-c3cc(OC)c(OC)c(OC)c3)n[nH]2)cc1OC`, -64% (active); for `Cn1c(/C(C#N)=C/c2ccc3ccccc3c2)cc2ccccc21`, 26.4%. As to `CCN(CC)c1ccc(/C=C/c2cc(C)c3ccccc3n2)cc1`, the growth was 22.3%.

The next test relates to MCF7 breast. Described as above. Conditions: 10 µM unless noted.
As for `COc1cccc(-c2nn(-c3ccccc3)cc2-c2ccnc(NCCCN)c2)c1`, the growth was 41.8%. The same measure, in the same setting: under `Cn1cnc2c1c(=O)n(CCC(=O)Nc1ccc(F)cc1)c(=O)n2C` stands 101%; under `C=C(C)[C@@H]1CC[C@]2(C=O)CC[C@]3(C)[C@H](CC[C@@H]4[C@@]5(C)C/C(=C/c6cccnc6)C(=O)C(C)(C)[C@@H]5CC[C@]43C)[C@@H]12`, 40.5%. The same measure, in the same setting: under `CN(C)c1cccc2[nH]c(-c3[nH]ncc3Nc3ccnc(N)n3)nc12` stands -46.1% (active). Same read-out and setting: for `O=Cc1nc2ccccc2[nH]1` the value was 96.4%; for `COc1cc2nc(Cl)nc(Nc3cccc(C(=O)/C=C/c4ccc(Br)cc4)c3)c2cc1OC`, 31.7%. As to `CC[C@H](CC[C@@H](C)[C@H]1CC[C@H]2[C@@H]3/C(=C/c4cccnc4)C(=O)C4=CC(=O)CC[C@]4(C)[C@H]3CC[C@]12C)C(C)C`, the growth was 51%. The same measure, in the same setting: for `C=C(C)[C@@H]1CC[C@]2(c3nnc(-c4ccncc4)o3)CC[C@]3(C)[C@H](CC[C@@H]4[C@@]5(C)CCC(=O)NC(C)(C)[C@@H]5CC[C@]43C)[C@@H]12` the value was 92.9%.

For the compound `COc1cc(NC(C)CN(CC(C)C)C(C)C)c2ncccc2c1` (stereo not given), the growth was 43%.

`Nc1c2c(nc3ccc(Cl)cc13)CC(c1ccccc1)CC2=O` (stereo not given): the growth was 19%.

Take `COC(=O)[C@]12CC[C@@H](C)[C@H](C)[C@@H]1C1=CC[C@@H]3[C@@]4(C)C[C@@H](O)[C@H](O)[C@@](C)(CO)C4=CC[C@@]3(C)[C@]1(C)CC2`: the growth is -37.1% (active).

For the compound `CCC1C(=O)COC1=O` (stereo not given), the growth was 94.8%. For the compound `C=C(C)[C@@H]1CC[C@]2(C)[C@H](CC=C3[C@@H]4CC(C)(C)CC[C@]4(C(=O)OC)CC[C@]32C)[C@@]1(C)CC/C(N)=N/O`, the growth was 3.92% (active). Still for that read-out and setting: under `O=C(/C=C/c1cccc2ccccc12)Nc1ncc(Cc2ccccc2)s1` stands 10.8%; under `N#Cc1c(-c2ccc(O)cc2)c2c(N)nn(-c3ccccc3)c2[nH]c1=O`, 101%. The same measure, in the same setting: for `COc1ccc(-c2c(-c3nc4ccc(N5CCOCC5)cc4[nH]3)[nH]c(C)c2C(C)=O)cc1` the value was 10.8%.

As to `c1ccc(-c2nc(Nc3ccc(-c4nc5ccccc5[nH]4)cc3)nc(N3CCOCC3)n2)cc1`, the growth is -76.2% (active). On the same count and under the same terms, under `Cc1cc2nc3c4cc(Cl)ccc4n(CCN(C)C)c3nc2cc1C` stands -37.9% (active). The same measure, in the same setting: for `Cc1cc(N2CCOCC2)nc(N(CCCNc2ccnc3cc(Cl)ccc23)Cc2ccco2)n1` the value was 15.5%; for `Cc1cc(N(CCNc2ccnc3cc(Cl)ccc23)Cc2ccco2)nc(Cl)n1`, -29.7% (active); for `COc1ccc(/C=C/C(=O)NCCO)cc1`, 94.8%. Still for that read-out and setting: under `O=C1NC(c2ccc(Cl)c(Cl)c2)=C/C1=C\c1ccccc1` stands 63.1%; under `N#C/C(=C\c1ccc(-c2ccccc2)o1)c1nc(-c2ccco2)cs1`, 17.6%; under `C=C1C(=O)O[C@H]2[C@H]1CC/C(COC(=O)NCc1c[nH]c3ccccc13)=C\CC[C@@]1(C)O[C@@H]21`, 17.1%. For `Cn1cc(-c2csc(-c3cn(CCN)c4ccccc34)n2)c2cccnc21`, the growth was 16.7%. Same read-out and setting: under `C=C(C)[C@@H]1CC[C@]2(C)[C@H](CC[C@@H]3[C@H]4[C@H]5OC[C@@]4(CCC5(C)C)CC[C@]32C)[C@@]1(C)CCCN` stands 0.266% (active). As to `CC[C@]12C=CCN3CC[C@@]4(c5cc([C@H]6CCC(=O)N6)c(OC)cc5N(C)[C@H]4[C@@](O)(C(=O)OC)[C@@H]1OC(C)=O)[C@@H]32`, the growth was 93.2% [2.5 µM]. On the same count and under the same terms, under `COc1cc2c(cc1-c1c(C)noc1C)ncc1nc(C3CCCCC3)n([C@@H](C)COC(F)F)c12` stands 12.1%; under `COc1ccc(/C=C(\C#N)c2cc3ccccc3n2S(C)(=O)=O)cc1`, 66.8%. On to `CCc1cccc(CC)c1NC(=O)c1sc2nc3c(cc2c1N)CCCC3`, for which the growth is 42.5%. Same read-out and setting: under `O=C1CCC/C=C\C[C@H]2C=C(Cl)C(=O)/C2=C/C[C@H](CCCCC(F)(F)F)OC(=O)CCC/C=C\C[C@H]2C=C(Cl)C(=O)/C2=C/C[C@H](CCCCC(F)(F)F)O1` stands -38.9% [7.5 µM] (active); under `COc1cc(-c2cc3ncccc3c3nc(N)c4cccnc4c23)cc(OC)c1OC`, 21.7%. The same measure, in the same setting: for `COC(=O)[C@]12CC[C@@H](C)[C@H](C)[C@@H]1C1=CC[C@@H]3[C@@]4(C)C[C@@H](OC(C)=O)[C@H](O)[C@@](C)(CO)[C@@H]4[C@H](O)C[C@@]3(C)[C@]1(C)CC2` the value was -73.5% (active); for `Cc1ccc(N(CC(=O)Nc2ccc(S(=O)(=O)NC3CCN(C)CC3)cc2)S(=O)(=O)c2ccc(Cl)cc2)cc1`, 39%; for `N#CC1=C(N)Oc2ccc3ccccc3c2C1c1ccccc1` (stereo not given), 14.8%. On the same count and under the same terms, under `COc1ccc(C(=O)/C=C/c2cc(-c3cc(OC)c(OC)c(OC)c3)n[nH]2)cc1OC` stands -39.6% (active). As for `Cn1c(/C(C#N)=C/c2ccc3ccccc3c2)cc2ccccc21`, the growth is 14.1%.

For `CCN(CC)c1ccc(/C=C/c2cc(C)c3ccccc3n2)cc1`, the growth was 21.2%.

For the origin of these results see PubChem BioAssay (NCI).
